Laboratory results taken from PubChem BioAssay AID1224817 (Yan Lab, Georgia Cancer Center, Augusta University, 2016).
Screen size: about 2,000 compounds; about 25 (1%) were called active.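 Rule for the calls: active = log2 luciferase ratio at or below -0.5849, meaning signal at two thirds of solvent-only control or lower; inactive = the rest.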 Shown is part of a subset that was picked to be rich in actives.

Assay: inhibitors of EIF4E gene expression, primary screen, cell-based, HT1080, luciferase reporter (AID 1224817);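 note: luciferase reports endogenous eIF4E expression since it is co-expressed from the native EIF4E locus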
Conditions: HT1080 EIF4E-luc2 knock-in reporter, 16 h, at 2.5 µM, hits give low values

Q: For `O=C(O)CCSC1=NCCN1`, which log2 luciferase activity ratio is on record?
A: The log2 luciferase activity ratio was -0.275 (inactive).

Q: For `O=C1N[C@@H]([C@H]2CC[C@H](Cl)CN2)C(=O)N[C@H]1[C@H]1CC[C@H](Cl)CN1`, which log2 luciferase activity ratio is on record?
A: Its log2 luciferase activity ratio is -0.835 (active).

Q: For `C/C(=N\NC1=NCCN1)c1cn(C2=NCCN2)nc1C`, which log2 luciferase activity ratio is on record?
A: The log2 luciferase activity ratio was 0.0578 (inactive).

Q: With `O=C(O)/C=C/C(=O)Nc1cccc2c1-c1ccccc1C2=O` as the compound, how does the log2 luciferase activity ratio read?
A: Its log2 luciferase activity ratio is -0.335 (inactive).

Q: With `O=C(O)C(C1NCCS1)N1C(=O)c2ccccc2C1=O` (centres undefined) as the compound, how does the log2 luciferase activity ratio read?
A: The log2 luciferase activity ratio was -0.326 (inactive).

Q: Which log2 luciferase activity ratio does the source give for `CN1CCN(CC(=O)N2c3ccccc3Sc3cc4ccccc4cc32)CC1` here?
A: Its log2 luciferase activity ratio is 0.0693 (inactive).

Q: Which log2 luciferase activity ratio does the source give for `CN(C)Cc1cc(C(=O)O)cc(CN(C)C)c1O` here?
A: The log2 luciferase activity ratio was -0.293 (inactive).

Q: For `O=[N+]([O-])c1ccc(C2=Nn3c(nnc3-c3ccc(Cl)cc3)SC2)o1`, which log2 luciferase activity ratio is on record?
A: The log2 luciferase activity ratio was 0.0802 (inactive).

Q: With `COc1c2c(cc3c1[C@@H]1Oc4c(ccc(O)c4CC=C(C)C)[C@@H]1CO3)OC(C)(C)C=C2` as the compound, how does the log2 luciferase activity ratio read?
A: The log2 luciferase activity ratio was -0.0761 (inactive).

Q: For `Nc1ccccc1N=Nc1c(S(=O)(=O)O)cc2cc(S(=O)(=O)O)cc(O)c2c1O`, which log2 luciferase activity ratio is on record?
A: The log2 luciferase activity ratio was -0.0279 (inactive).

Q: Which log2 luciferase activity ratio does the source give for `CC1(CC(=O)O)OC2CCCCCC2O1` (stereo not drawn) (tested in a mixture with another compound) here?
A: Its log2 luciferase activity ratio is 0.0163 (inactive).

Q: Which log2 luciferase activity ratio does the source give for `O=C1OC(c2ccc(O)c(-c3ccccc3)c2)(c2ccc(O)c(-c3ccccc3)c2)c2c(Cl)c(Cl)c(Cl)c(Cl)c21` here?
A: The log2 luciferase activity ratio was -0.153 (inactive).

Q: With `CCC(C(=O)C(C)C(O)C(C)CCc1ccc(C)c(O)c1C(=O)O)C1OC(CC)(C2CCC(O)(CC)C(C)O2)CC1C` (centres undefined) as the compound, how does the log2 luciferase activity ratio read?
A: The log2 luciferase activity ratio was -0.243 (inactive).

Q: With `COC(=O)C1OC(SCCN)C(O)C(O)C1O` (centres undefined) as the compound, how does the log2 luciferase activity ratio read?
A: The log2 luciferase activity ratio was 0.246 (inactive).

Q: Which log2 luciferase activity ratio does the source give for `CC1(C)C(CC(=O)O)CCCC1CC(=O)O` (centres undefined) here?
A: The log2 luciferase activity ratio was -0.193 (inactive).

Q: With `COc1ccc(CNC(C)C(=O)O)cc1` (centres undefined) as the compound, how does the log2 luciferase activity ratio read?
A: Its log2 luciferase activity ratio is -0.198 (inactive).

Q: Which log2 luciferase activity ratio does the source give for `NCC(=O)Nc1ccccc1` here?
A: The log2 luciferase activity ratio was -0.679 (active).

Q: For `COc1cc2oc3cc(=O)cc4oc(-c5ccccc5)cc(c2c2c1CCC(c1ccccc1)O2)c43` (centres undefined), which log2 luciferase activity ratio is on record?
A: The log2 luciferase activity ratio was 0.143 (inactive).

Q: Which log2 luciferase activity ratio does the source give for `O=C(O)CC(Sc1ccccc1)c1ccccc1` (centres undefined) here?
A: Its log2 luciferase activity ratio is 0.113 (inactive).

Q: For `Oc1c(Cl)cc(C(c2cc(Cl)c(O)c(Cl)c2)C(c2cc(Cl)c(O)c(Cl)c2)c2cc(Cl)c(O)c(Cl)c2)cc1Cl`, which log2 luciferase activity ratio is on record?
A: The log2 luciferase activity ratio was -0.198 (inactive).

Q: With `Sc1ccc2ccccc2c1CNCc1ccccc1` as the compound, how does the log2 luciferase activity ratio read?
A: The log2 luciferase activity ratio was 0.379 (inactive).

Q: For `NCCNCC(O)CO` (centres undefined), which log2 luciferase activity ratio is on record?
A: Its log2 luciferase activity ratio is 0.073 (inactive).

Q: For `O=C(O)c1nnsc1-c1csnn1`, which log2 luciferase activity ratio is on record?
A: The log2 luciferase activity ratio was -0.0043 (inactive).

Q: With `Cc1cc2ccccc2c[n+]1CC(O)C[n+]1cc2ccccc2cc1C` as the compound, how does the log2 luciferase activity ratio read?
A: Its log2 luciferase activity ratio is -0.0398 (inactive).

Q: Which log2 luciferase activity ratio does the source give for `O=C(O)c1ccc(Cc2ccccc2C(=O)O)cc1` here?
A: Its log2 luciferase activity ratio is -0.21 (inactive).

Q: Which log2 luciferase activity ratio does the source give for `COc1ccc(/C=N/NC(=O)O)cc1` here?
A: Its log2 luciferase activity ratio is 0.161 (inactive).

Q: With `CN(CCc1ccccn1)c1ccc2c(c1)C(=O)c1ccccc1-2` as the compound, how does the log2 luciferase activity ratio read?
A: The log2 luciferase activity ratio was 0.213 (inactive).

Q: With `CNC1C(OC2C(OC3C(O)C(O)C(N=C(N)N)C(O)C3N=C(N)N)OC(C)C2(O)/C=N/NC(N)=S)OC(CO)C(O)C1O` (centres undefined) as the compound, how does the log2 luciferase activity ratio read?
A: Its log2 luciferase activity ratio is -0.0125 (inactive).

Q: For `O=C(O)C1CC[N-]CC1.O=C(O)C1CC[N-]CC1.[Cl][Pt+2]([Cl])([Cl])[Cl]`, which log2 luciferase activity ratio is on record?
A: The log2 luciferase activity ratio was -0.241 (inactive).
